From PubChem BioAssay AID1479 (National Center for Advancing Translational Sciences (NCATS), 2009)
The campaign covered roughly 280,000 compounds. About 820 (0.29%) were called active. Where a call stands in place of a potency, no number is given. Inconclusive results (about 1%) are left out. The call rests on the fitted dose curve; in most records, active means well fitted curve in either direction with a large enough effect; inconclusive means small, poorly fitted or top-dose-only effect; inactive means flat fitted curve, though single readings scatter. The full list was thinned out, with actives kept by preference.

Test: Total Fluorescence Counterscreen for Inhibitors of the Interaction of Thyroid Hormone Receptor and Steroid Receptor Coregulator 2
Details: TRb/SRC2 Texas Red total fluorescence interference; series mostly up to 106 µM
Outline: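 Flags fluorescent or light-absorbing compounds by total fluorescence, S + 2P, at 555 nm excitation and 632 nm emission. Mixture: 20 nM Texas Red SRC2 peptide, 0.6 uM human TRb LBD, 1 uM T3, 5% DMSO; compound exposure 5 h at ambient temperature.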
Potency means the concentration at half of the fitted maximal effect; tags describe the fitted curve by direction and shape or compound fluorescence and quenching.

| Structure (SMILES) | Potency |
| --- | --- |
| COc1ccc(OC)c(NC(=O)CSC2=Nc3ccccc3C3=NC(CC(=O)NCCc4ccccc4)C(=O)N23)c1 (stereo unspecified) | inactive |
| Clc1nc(Cl)c(Cl)c(Cl)c1Cl | inactive |
| CCOc1cc(NC(=S)NCc2ccco2)c(OCC)cc1NC(=O)c1ccco1 | inactive |
| CCN(CC)S(=O)(=O)c1ccc2c(c1)nc(CN(C)C(=O)Nc1ccc(Cl)cc1)n2C | inactive |
| C[Si](C)(C)N[Si](C)(C)C | inactive |
| O=C(NCc1cccnc1)C(=O)NCC(c1cccnc1)N1CCN(c2ccccc2)CC1 (stereo unspecified) | inactive |
| CCOc1cccc(C(=O)Nc2nnc(S(=O)(=O)N(C)c3ccc(C)cc3)s2)c1 | inactive |
| CCCOc1ccc(N/C=C/C(=O)C(C)(C)C)cc1 | inactive |
| COc1ccc2c(c1)C=CC1(O2)N(CCO)c2ccccc2C1(C)C (stereo unspecified) | 50.1 µM [fluorescent] (active) |
| CCOc1ccccc1CNC(=O)C1CCCN(S(=O)(=O)c2ccc3c(ccn3C)c2)C1 (stereo unspecified) | inactive |
| O=[N+]([O-])c1cccc(S(=O)(=O)N2CCCCCC2)c1 | inactive |
| Cn1c(=O)n(C)c2cc(C(=O)Nc3ccc4c(c3)OCO4)ccc21 | inactive |
| CC(C)(C)OC(=O)N1CCC(c2c(C(=O)NCc3ccccn3)cnn2-c2ccc(F)cc2)CC1 | inactive |
| COCCNC(=O)Nc1ccc2nc(-c3ccco3)c(-c3ccco3)nc2c1 | 28.2 µM [quencher] (active) |
| COc1ccccc1CNC(=O)Cn1nc(C)c2nn(-c3ccc(Cl)cc3)c(C)c2c1=O | inactive |
| Cc1c(Cl)cccc1NC(=O)C1CCCN(c2ncnc3onc(C)c23)C1 (stereo unspecified) | inactive |
| Cc1cccc(CSc2nc3ccncc3n2CC(=O)N(C)C2CCCCC2)c1 | inactive |
| CC1(C)C(=O)N(Br)C(=O)N1Br | inactive |

| Structure (SMILES) | Potency |
| --- | --- |
| CC(C)Sc1oc(-c2cccs2)nc1S(=O)(=O)c1ccc(Cl)cc1 | inactive |
| CCOc1cc(NC(=O)c2ccco2)c(OCC)cc1NC(=O)COc1ccccc1 | inactive |
| CCCN(CCC)CCNC(=O)c1ccc2c(c1)NC(=O)C(CS(=O)(=O)Cc1cccc(Br)c1)N2 (stereo unspecified) | inactive |
| O=C(NCC(c1ccc(Cl)cc1)N1CCOCC1)c1ccccc1F (stereo unspecified) | inactive |
| COc1c(O)c2c(=O)cc(OC)c3c4c(OC)cc(=O)c5c(O)c(OC)c6c(c(c1C[C@@](C)(O)[C@H]6C(C)=O)c23)c54 | 44.7 µM [fluorescent] (active) |
| CCCSc1ncc(Cl)c(C(=O)Nc2sc3c(c2C(=O)NCCOC)CCCC3)n1 | 0.1 µM [quencher] (active) |
| CN1c2ccc(Cl)cc2-c2nc(SCC(=O)Nc3cc(F)ccc3F)ncc2S1(=O)=O | inactive |
| COC(=O)c1sc(=S)n(-c2ccccc2)c1N | inactive |
| COc1cc(C(=O)NCC(c2ccc(Cl)cc2)N2CCOCC2)cc(OC)c1OC (stereo unspecified) | inactive |
| O=C(COc1ccc(Cl)cc1)Nc1ccccc1OCc1cc(=O)n2ccccc2n1 | inactive |
| CCc1cnc2c(c1SCC(=O)N1CCC(C)CC1)c(=O)n(C)c(=O)n2C | inactive |
| COc1ccc(CCC(=O)NCc2ccc3c(c2)CCN3C(=O)c2ccc(F)cc2)cc1 | inactive |
| CCOC(=O)c1c(N)sc(C(C)=O)c1C | inactive |
| Cc1ccccc1-c1nc2scc(CCNC(=O)C(=O)Nc3ccc(F)cc3F)n2n1 | inactive |
| O=S(=O)(c1ccc(C2CCCCC2)cc1)N1CCN(c2ccc(Cl)c(Cl)c2)CC1 | inactive |
| CCC(Sc1nnc(-c2ccc(OC)cc2)c(-c2ccc(OC)cc2)n1)C(=O)NC1CCCCC1 (stereo unspecified) | inactive |
| CCOc1ccc(CCNC(=O)C(CC)n2nc(C)n3c(cc4sccc43)c2=O)cc1OCC (stereo unspecified) | inactive |
| CC(C)CC(=O)Nc1nnc(S(=O)(=O)N(C)c2ccc(Cl)cc2)s1 | inactive |
